Experiment [1] in a line: NCI Yeast Anticancer Drug Screen. Data for the rad50 strain (AID 155).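 Note: 0% = growth of vehicle-only cultures of the same strain.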 To be noted: S. cerevisiae rad50 strain growth inhibition; at 50.0 µM; hits give high values. In a few lines:
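Cells are treated with compound, grown, and their growth is then scored against vehicle-only cultures of the same repair-deficient yeast strain.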

Experiment [2] is described as follows: NCI Yeast Anticancer Drug Screen. Data for the mec2-1 strain (AID 157). Conditions: S. cerevisiae mec2-1 strain, at 50.0 µM, hits give high values. In a few lines: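 Yeast mec2-1 mutant treated with compound. Readout: growth inhibition vs vehicle controls.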
Experiment [3] in a line: NCI Yeast Anticancer Drug Screen. Data for the sgs1 mgt1 strain (AID 161).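 Note: 0% = growth of cultures given vehicle only.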 To be noted: S. cerevisiae sgs1 mgt1 strain, at 50.0 µM, hits give high values. In a few lines:
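Read-out: growth inhibition vs vehicle controls. Cells: mutant yeast strain deficient in DNA damage repair.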

Experiment [4] in a line: NCI Yeast Anticancer Drug Screen. Data for the bub3 strain (AID 167). Conditions: S. cerevisiae bub3 mutant strain, at 50.0 µM, hits give high values. The essentials: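 Part of a panel of yeast mutants defective in DNA damage repair or cell cycle regulation. Each strain is grown with compound, and inhibition is calculated relative to solvent-treated cultures.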
Experiment [5] is described as follows: NCI Yeast Anticancer Drug Screen. Data for the mlh1 rad18 strain (AID 175). To be noted: S. cerevisiae mlh1 rad18 strain growth inhibition; at 50.0 µM; hits give high values. In a few lines: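 Yeast w/ defined DNA-repair lesions; compound exposure; growth vs vehicle controls → % inhibition.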
Experiment [6] is described as follows: NCI Yeast Anticancer Drug Screen. Data for the cln2 rad14 strain (AID 165).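 Note: 0% = growth equal to vehicle treated cultures.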 Conditions: S. cerevisiae cln2 rad14 strain, at 50.0 µM, hits give high values. The essentials:
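cln2 rad14 yeast strain; compound exposure; growth inhibition read vs vehicle controls.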

This is part of a sample that, as a whole, favours compounds with a hit. Of some 79,000 tested, about 15% had one in any assay. Values without a mark were called inactive. Calls of active or inactive are those of the source. Cut-off read from the data, not from the text of the source: active = growth inhibition above about 70%; inactive = the rest.

23 molecules from PubChem BioAssay (NCI) can be followed below.

Regarding `O=C(Nc1ccccc1)Oc1ccc(/C=N/Sc2cccc([N+](=O)[O-])c2)cc1`, the growth inhibition is 67.1% in experiment [1]; 60.6% in experiment [2]; 73.8% (active) in experiment [3]; 73.8% (active) in experiment [4]; 62.2% in experiment [5].

As for `Cc1cccn(C)c1=O`, the growth inhibition in experiment [1] is -5%; in experiment [2], 1.9%; in experiment [3], 2.15%; in experiment [4] it was 0.4%; in experiment [5], 3.05%.

Consider `CC1(O)/C=C\C=C(\CO)C2CC(C)(C)C2(O)CC1` (stereo unspecified), for which the growth inhibition in experiment [1] is -29.9%; in experiment [2], -40%; in experiment [3], -43.1%; in experiment [4] it was -46%; in experiment [5], -29.8%.

For `Nc1c([N+](=O)[O-])cc(F)cc1C(F)(F)F`, the growth inhibition is -5.5% in experiment [1]; -17.6% in experiment [2]; 3.6% in experiment [3]; 5.4% in experiment [4]; 6.7% in experiment [5].

With `C[C@H]1C[C@](C)(CO)Oc2oc3ccccc3c(=O)c21`, the growth inhibition was 4.5% in experiment [1]; 10.3% in experiment [2]; 17.4% in experiment [3]; 7.2% in experiment [4]; 13.1% in experiment [5].

As to `Cc1nc(/N=C(/N)N(C)C)[nH]c(=O)c1C`, the growth inhibition was 1.7% in experiment [1]; -27.6% in experiment [2]; -11.6% in experiment [3]; 4.05% in experiment [4]; 19.9% in experiment [5].

Take `N#Cc1ccc(NC(=NCC(=O)O)Nc2ccc3ccccc3c2)cc1`: the growth inhibition in experiment [1] is -16.2%; in experiment [2], -30.6%; in experiment [3], -14.6%; in experiment [4] it was -26.3%; in experiment [5], 8.25%.

As to `O=C1CC=NC(=S)N1`, the growth inhibition is -0.6% in experiment [1]; 7% in experiment [2]; 8.75% in experiment [3]; -2.7% in experiment [4]; 28.4% in experiment [5].

Turning to `Nc1ccc(CCCCc2nc(N)nc(N)c2-c2ccc(Cl)c(Cl)c2)cc1`, the growth inhibition in experiment [1] is 36.5%; in experiment [2], 77% (active); in experiment [3], 88.8% (active); in experiment [4], 14.9%; in experiment [5] it was 60.5%.

Regarding `COc1ccc(C2C3=C(CC(C)(C)CC3=O)Oc3cc4c(cc32)OCO4)cc1` (stereo unspecified), the growth inhibition in experiment [1] is -2.7%; in experiment [2], -0.05%; in experiment [3], -25%; in experiment [4], 0%; in experiment [5] it was -4.95%.

Take `Nc1ncnc2c1ncn2C(=O)NC12CC3CC(CC(C3)C1)C2`: the growth inhibition in experiment [1] was 9.75%; in experiment [2], 14.6%; in experiment [3], 8.7%; in experiment [4], 8.25%; in experiment [5], -8.2%.

With `COc1cc(C=O)ccc1OC(=O)Nc1cccc(Cl)c1C`, the growth inhibition is -0.55% in experiment [1]; 18.6% in experiment [2]; 15.8% in experiment [3]; 37.2% in experiment [4]; 17.8% in experiment [5].

Consider `O=C(c1ccc(Cl)cc1)N(C(=S)N1CCN(c2ccccc2)CC1)c1ccccc1`, for which the growth inhibition in experiment [1] is -11.5%; in experiment [2], -25.9%; in experiment [3], -12.1%; in experiment [4], -13.8%; in experiment [5] it was -15.1%.

Consider `N#Cc1[nH]cnc1O`, for which the growth inhibition in experiment [1] was -9.6%; in experiment [2], -10.4%; in experiment [3] it was -11.4%; in experiment [4], 17.4%; in experiment [5] it was -5.85%.

Take `O=C(Nc1ccccc1)O/N=C(/c1ccccc1)c1cccnc1`: the growth inhibition in experiment [1] was 15.2%; in experiment [2], -5.1%; in experiment [3] it was 13.2%; in experiment [4], 15.2%; in experiment [5], 6.3%.

`NC(=O)NCC(N)C(=O)O` (stereo unspecified): the growth inhibition was -4.75% in experiment [1]; -5.2% in experiment [2]; -2.3% in experiment [3]; 1.55% in experiment [6]; -1.9% in experiment [5].

For `CCN(CC)CCNCc1ccc(Cl)cc1`, the growth inhibition in experiment [1] is -16.5%; in experiment [2] it was -38.8%; in experiment [3], 3.95%; in experiment [4], -8.7%; in experiment [5] it was -16.1%.

`O=[N+]([O-])c1ccc(S(=O)(=O)Nc2ccccc2-c2ccccc2)cc1`: the growth inhibition in experiment [3] was 99.3% (active).

With `COC(=O)c1s/c(=N\C(=S)N(C)C)n(-c2ccccc2)c1C(=O)OC`, the growth inhibition was 5.3% in experiment [1]; -0.1% in experiment [3]; 15.2% in experiment [6]; -8.85% in experiment [4]; 11.2% in experiment [5].

As to `O=C1CCCCCCCC(=O)Nc2ccc3nc4ccccc4c(c3c2)SCCCCCCCCCCCCSc2c3ccccc3nc3ccc(cc23)N1`, the growth inhibition is -9.85% in experiment [1]; -20.9% in experiment [3]; -9.15% in experiment [6]; -3.2% in experiment [4]; -10.3% in experiment [5].

For `O=C(CN1CCCCC1)NC(=O)N/N=C\c1ccco1`, the growth inhibition was 0.1% in experiment [1]; 6.1% in experiment [3]; -59% in experiment [6]; -0.15% in experiment [4]; 13.8% in experiment [5].

Take `C(=N\c1nnc2ccccn12)/c1ccccc1`: the growth inhibition in experiment [1] was 0.2%; in experiment [3] it was -21.7%; in experiment [6], -9.6%; in experiment [4], -13.7%; in experiment [5], -28.3%.

For the molecule `CCCCCCCCCCCCCCCCSC(=N)N`, the growth inhibition in experiment [1] was 25.2%; in experiment [3] it was 55.8%; in experiment [6], 14.1%; in experiment [4] it was 40%; in experiment [5] it was 38%.
